In test [1] the target is Regulator of G-protein signaling 16 (Homo sapiens) (UniProt O15492). The experiment in a line: modulators of RGS–Galpha-o binding, primary screen, biochemical, multiplexed beads, flow cytometry, RGS4/7/8/16/19 (AID 1504).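 Also: fluorescently labeled Galpha-o bound to GDP with aluminium fluoride binding biotinylated RGS beads.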 The following applies: multiplexed bead flow cytometry, measured here: RGS16 interaction, at 10 µM. Background: Flow cytometry measures light scatter and fluorescence of single cells or particles in a stream.

Test [2] addresses Regulator of G-protein signaling 19 (Homo sapiens) (UniProt P49795). Described as above. The following applies: multiplexed bead flow cytometry, measured here: RGS19 interaction, at 10 µM.
The target of test [3] is Regulator of G-protein signaling 7 (Homo sapiens) (UniProt P49802). Described as above. The following applies: multiplexed bead flow cytometry, measured here: RGS7 interaction, at 10 µM.
The target in test [4] is Regulator of G-protein signaling 8 (Homo sapiens) (UniProt P57771). The test is described as above. The note with it: multiplexed bead flow cytometry, measured here: RGS8 interaction, at 10 µM.
Test [5] in a line: disruption of biotin probe capture by avidin, counter-screen for RGS protein interaction modulators, biochemical, flow cytometry, bead-based (AID 1783;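 active = inhibition above 50%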;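 also: median green fluorescence of gated singlet beads compared with DMSO control wells; 0% = DMSO wells and 100% = complete loss of bead fluorescence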). The note with it: streptavidin beads, fluorescein-biotin binding; at 10 µM, stronger effect = higher value.
The target of test [6] is Guanine nucleotide-binding protein G(o) subunit alpha (Homo sapiens) (UniProt P09471). The experiment in a line: RGS8-Galphao binding modulators, confirmation, biochemical, multiplexed bead flow cytometry, single concentration (AID 1836; in the data active = binding response below about 72% or above about 130%; inactive = in between;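 also: Galphao activated as GDP AlF4 complex before binding bead RGS8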). The following applies: bead-based flow cytometry RGS8-Galphao binding, fluorescence; at 10 µM; actives lie on both sides.
Guanine nucleotide-binding protein G(o) subunit alpha (Homo sapiens), sequence (P09471 whole entry, looked up): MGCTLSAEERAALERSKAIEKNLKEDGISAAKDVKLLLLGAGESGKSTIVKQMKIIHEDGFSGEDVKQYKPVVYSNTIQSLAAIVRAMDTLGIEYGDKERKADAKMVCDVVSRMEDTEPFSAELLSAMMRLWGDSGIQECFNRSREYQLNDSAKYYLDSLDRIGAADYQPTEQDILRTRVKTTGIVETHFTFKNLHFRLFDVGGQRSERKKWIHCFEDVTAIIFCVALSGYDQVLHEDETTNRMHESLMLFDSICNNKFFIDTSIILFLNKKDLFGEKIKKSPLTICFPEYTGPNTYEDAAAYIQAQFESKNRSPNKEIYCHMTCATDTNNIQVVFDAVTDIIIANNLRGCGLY
The target is the same in test [7]. The experiment in a line: RGS7-Galphao binding modulators, confirmation, biochemical, multiplexed bead flow cytometry, single concentration (AID 1837; in the data active = response below about 75% or above about 130%; inactive = in between;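 also: fluorescent Galphao activated with GDP and aluminum fluoride binding bead-coupled RGS7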). The following applies: bead-based flow cytometry RGS7-Galphao binding; at 10 µM; actives lie on both sides.
In test [8] the target is Regulator of G-protein signaling 16 (Homo sapiens) + Guanine nucleotide-binding protein G(o) subunit alpha (Homo sapiens) (UniProt O15492+P09471). The experiment in a line: modulators of RGS16-Galphao protein binding, confirmation, biochemical, single concentration, multiplexed bead flow cytometry (AID 1838; in the data active = response below about 74% or above about 130%; inactive = in between;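 also: Galphao activated as the GDP aluminium fluoride complex binding bead-coupled RGS16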). The following applies: bead-based flow cytometry, at 10 µM, actives lie on both sides.
Regulator of G-protein signaling 16 (Homo sapiens) + Guanine nucleotide-binding protein G(o) subunit alpha (Homo sapiens), sequence (O15492 whole entry, looked up): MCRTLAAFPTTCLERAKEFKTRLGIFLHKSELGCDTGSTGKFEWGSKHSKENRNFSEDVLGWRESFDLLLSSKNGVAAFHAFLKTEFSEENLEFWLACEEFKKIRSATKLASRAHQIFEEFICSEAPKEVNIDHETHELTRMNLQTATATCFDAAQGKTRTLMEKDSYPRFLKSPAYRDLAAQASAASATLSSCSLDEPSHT
Regulator of G-protein signaling 16 (Homo sapiens) + Guanine nucleotide-binding protein G(o) subunit alpha (Homo sapiens), sequence (P09471 whole entry, looked up): as the sequence (P09471 whole entry, looked up) above

Test [9] deals with Guanine nucleotide-binding protein G(o) subunit alpha (Homo sapiens) (UniProt P09471). The experiment in a line: modulators of RGS4-Galphao protein binding, confirmation, biochemical, single concentration, multiplexed bead flow cytometry (AID 1840; in the data active = binding response below about 74% or above about 130%; inactive = in between). The note with it: at 10 µM, actives lie on both sides.
For test [10], the target named is Guanine nucleotide-binding protein G(o) subunit alpha (Homo sapiens) + Regulator of G-protein signaling 19 (Homo sapiens) (UniProt P09471+P49795). The experiment in a line: regulators of RGS19-Galphao binding, confirmation, biochemical, single point, multiplexed bead flow cytometry (AID 1841).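 Also: 100% = no compound control and 0% = blank background.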 The following applies: bead-based flow cytometry RGS19-Galphao binding; at 10 µM; actives lie on both sides.
Guanine nucleotide-binding protein G(o) subunit alpha (Homo sapiens) + Regulator of G-protein signaling 19 (Homo sapiens), sequence (P09471 whole entry, looked up): as above
Guanine nucleotide-binding protein G(o) subunit alpha (Homo sapiens) + Regulator of G-protein signaling 19 (Homo sapiens), sequence (P49795 whole entry, looked up): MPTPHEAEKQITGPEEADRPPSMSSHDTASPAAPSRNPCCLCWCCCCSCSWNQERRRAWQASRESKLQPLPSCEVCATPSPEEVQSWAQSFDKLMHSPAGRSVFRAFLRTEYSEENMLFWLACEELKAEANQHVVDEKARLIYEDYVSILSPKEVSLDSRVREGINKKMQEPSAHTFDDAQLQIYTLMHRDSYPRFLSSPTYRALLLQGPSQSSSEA

Structures are written as SMILES. This is one part of the list. Activity calls are given as the source filed them. Rule as the data show it, unless noted: active = response below about 50% or above about 160%; inactive = in between.

As to `CCCn1c(C)cc(C(=O)COC(=O)c2c(C)nn(-c3ccccc3)c2C)c1C`, the RGS16–Galpha-o binding response in [1] was -33.9%. In [2], the RGS19–Galpha-o binding response amounted to 99.6%. In [3], this compound registered an RGS7–Galpha-o binding response of 81.9%. The same compound showed an RGS8–Galpha-o binding response in test [4] of 83.8%. In addition, the inhibition in test [5] was 1.1% (inactive). Also, the binding response (% of control) in [6] is 105% (inactive); in [9] it was 104% (inactive). The response (percent of control binding) is 104% (inactive) in test [7] and 110% (inactive) in [10]. Moreover, in test [8], the response (% of control binding) was 103% (inactive).

With `Cc1ccc(C)c(OCC(=O)N2CCN(C(=O)c3ccco3)CC2)c1`, the RGS16–Galpha-o binding response in test [1] came to 24.4%. For the same compound, the RGS19–Galpha-o binding response in test [2] was 113%. This compound also returned an RGS7–Galpha-o binding response in test [3] of 89.8%. In addition, the RGS8–Galpha-o binding response in test [4] turned out to be 88.5%. Besides, in test [5], the inhibition was 2.8% (inactive). For the same compound, the results for the binding response (% of control) in test [6] and in test [9] were 104% (inactive) and 106% (inactive), respectively. Further, the response (percent of control binding) in [7] is 104% (inactive); in test [10], 110% (inactive). In addition, the response (% of control binding) in test [8] is 107% (inactive).

As for `Cc1c(CN2CCCC(C(=O)c3cccc(Cl)c3)C2)c(=O)n(-c2ccccc2)n1C` (centres undefined), the RGS16–Galpha-o binding response in [1] was determined as 97.1%. The compound also gave an RGS19–Galpha-o binding response in test [2] of 50.3%. In addition, in test [3], the RGS7–Galpha-o binding response amounted to 230%. This compound yielded an RGS8–Galpha-o binding response in test [4] of 95%. Moreover, the inhibition in [5] was -1.5% (inactive). Further, the binding response (% of control) in [6] was 102% (inactive); in test [9] it was 103% (inactive). The response (percent of control binding) in test [7] was 106% (inactive); in test [10] it was 104% (inactive). In addition, the response (% of control binding) in [8] was 102% (inactive).

Take `CC(=O)c1ccc(NC(=S)NC(=O)CC(C)C)cc1`: the RGS16–Galpha-o binding response in [1] was determined as 21.8%. The same compound showed an RGS19–Galpha-o binding response in test [2] of 162%. Further, in [3], the RGS7–Galpha-o binding response worked out at 91.6%. This compound also came in with an RGS8–Galpha-o binding response in test [4] of 81.4%. For the same compound, the inhibition in [5] is 3.2% (inactive). In addition, the values for the binding response (% of control) in test [6] and in test [9] were 99.1% (inactive) and 93.6% (inactive), respectively. The values for the response (percent of control binding) in test [7] and in [10] were 86.2% (inactive) and 87.5% (inactive), respectively. The response (% of control binding) in test [8] is 93.9% (inactive).

As to `O=C(Nc1cccc(-c2nc3ccccc3[nH]2)c1)c1ccc(C(=O)Nc2cccc(-c3nc4ccccc4[nH]3)c2)cc1`, the RGS16–Galpha-o binding response in test [1] turned out to be 219%. Besides, in test [2], the RGS19–Galpha-o binding response was 436%. This compound also displayed an RGS7–Galpha-o binding response in test [3] of 495%. Moreover, the RGS8–Galpha-o binding response in [4] stood at 112%. Moreover, the inhibition in test [5] is 1% (inactive). For the same compound, the binding response (% of control) was 104% (inactive) in test [6] and 108% (inactive) in [9]. The response (percent of control binding) in [7] was 126% [activator] (active); in test [10], 217% (active). In test [8], the response (% of control binding) was 131% [activator] (active).

`Cc1ccc(-n2c(SCC(=O)Nc3ncc(Cl)cc3Cl)nc3ccccc32)cc1`: the RGS16–Galpha-o binding response in test [1] was determined as 13.7%. The RGS19–Galpha-o binding response in [2] came to 134%. For the same compound, the RGS7–Galpha-o binding response in test [3] stood at 83.7%. The RGS8–Galpha-o binding response in test [4] came out at 76.9%. The inhibition in test [5] was 1% (inactive). For the same compound, the binding response (% of control) in test [6] was 103% (inactive); in test [9] it was 104% (inactive). The figures for the response (percent of control binding) in test [7] and in test [10] were 105% (inactive) and 113% (inactive), respectively. For the same compound, in test [8], the response (% of control binding) is 103% (inactive).

As to `CCCC(=O)N=c1sc2cccc(F)c2n1C`, the RGS16–Galpha-o binding response in test [1] came to 76.5%. Moreover, in [2], the RGS19–Galpha-o binding response turned out to be 14800%. In [3], this compound yielded an RGS7–Galpha-o binding response of 18%. Moreover, in test [4], the RGS8–Galpha-o binding response turned out to be 37.2%.

On to `O=c1[nH]c2ccccc2s1`, for which the RGS16–Galpha-o binding response in test [1] came out at 23%. This compound yielded an RGS19–Galpha-o binding response in [2] of 148%. The compound also displayed an RGS7–Galpha-o binding response in [3] of 88.2%. Moreover, in test [4], the RGS8–Galpha-o binding response was 79%. Moreover, in test [5], the inhibition was -0.3% (inactive). For the same compound, the figures for the binding response (% of control) in [6] and in test [9] were 103% (inactive) and 102% (inactive), respectively. Also, the response (percent of control binding) is 102% (inactive) in [7] and 99.2% (inactive) in [10]. Moreover, the response (% of control binding) in test [8] is 101% (inactive).

As to `C/C(=N\NS(=O)(=O)c1ccc(Br)cc1)c1cccs1`, the RGS16–Galpha-o binding response in test [1] is -881%. Further, the RGS19–Galpha-o binding response in test [2] was found to be 99.9%. In test [3], the RGS7–Galpha-o binding response is 106%. This compound gave an RGS8–Galpha-o binding response in test [4] of 95.4%. For the same compound, the inhibition in [5] is 1.5% (inactive). The binding response (% of control) in test [6] is 102% (inactive); in test [9] it was 104% (inactive). Besides, the response (percent of control binding) was 103% (inactive) in [7] and 99.1% (inactive) in test [10]. Moreover, the response (% of control binding) in test [8] was 103% (inactive).

Usually inhibition stands for the change of the read-out against control, counted positive when it falls.

Source of the values: PubChem BioAssay.
